Measurements published in PubChem BioAssay AID488848 (Broad Institute, 2010).
Entries with a potency or affinity are not part of this list.

Assay: suppression of cytokine-induced beta-cell apoptosis – INS-1E, caspase luminescence, dry powder, beta-cell apoptosis inhibitor project, dose response (AID 488848)
Conditions: INS-1E cytokine-induced caspase-3/7 luminescence, 48 h; series mostly up to 19.5 µM; activity change, negative = inhibition: at the top concentration;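 active = compounds lowering caspase signal with half-maximal concentration at most ten times their top tested dose; inconclusive = flat curve with 30 to 70% inhibition, or poor fit; inactive = the rest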

Activity change, negative = inhibition, inactive:
C[C@@H]1CN([C@@H](C)CO)C(=O)c2cccc(NC(=O)Nc3cccc4ccccc34)c2O[C@H]1CN(C)S(=O)(=O)c1ccc(F)cc1 8.37%, COc1ccc(S(=O)(=O)N(C)C[C@@H]2Oc3c(NC(=O)Nc4cccc5c4NSN5)cccc3C(=O)N([C@@H](C)CO)C[C@H]2C)cc1 -24.4%, C[C@@H]1CN([C@@H](C)CO)C(=O)c2cccc(NC(=O)Nc3cccc4ccccc34)c2O[C@H]1CN(C)S(=O)(=O)c1ccc(Oc2ccccc2)cc1 52.6%, COc1ccc(S(=O)(=O)N(C)C[C@@H]2Oc3c(NC(=O)Nc4cccc5ccccc45)cccc3C(=O)N([C@@H](C)CO)C[C@H]2C)c(OC)c1 35.2%, COc1cccc(S(=O)(=O)N(C)C[C@@H]2Oc3c(NC(=O)Nc4cccc5ccccc45)cccc3C(=O)N([C@@H](C)CO)C[C@H]2C)c1 13.2%, C[C@@H]1CN([C@@H](C)CO)C(=O)c2cccc(NC(=O)Nc3cccc4ccccc34)c2O[C@H]1CN(C)S(=O)(=O)c1ccccc1F 33.7%, COc1ccc(S(=O)(=O)N(C)C[C@@H]2Oc3c(NC(=O)Nc4ccc5occc5c4)cccc3C(=O)N([C@@H](C)CO)C[C@H]2C)cc1 6.21%, C[C@@H]1CN([C@@H](C)CO)C(=O)c2cccc(NC(=O)Nc3cccc4ccccc34)c2O[C@H]1CN(C)S(=O)(=O)c1ccc(-c2ccccc2)cc1 14.8%, Cc1ccc(S(=O)(=O)N(C)C[C@@H]2Oc3c(NC(=O)Nc4ccc(F)cc4)cccc3C(=O)N([C@H](C)CO)C[C@H]2C)cc1 -12.5%, COc1ccc(S(=O)(=O)N(C)C[C@@H]2Oc3c(NC(=O)Nc4ccccc4-c4ccccc4)cccc3C(=O)N([C@@H](C)CO)C[C@H]2C)cc1 2.24%, C[C@@H]1CN([C@@H](C)CO)C(=O)c2cccc(NC(=O)Nc3cccc4ccccc34)c2O[C@H]1CN(C)S(=O)(=O)Cc1ccc(F)cc1 25.1%, COc1ccccc1S(=O)(=O)N(C)C[C@@H]1Oc2c(NC(=O)Nc3cccc4ccccc34)cccc2C(=O)N([C@@H](C)CO)C[C@H]1C 48.5%, C[C@@H]1CN([C@@H](C)CO)C(=O)c2cccc(NC(=O)Nc3cccc4ccccc34)c2O[C@H]1CN(C)S(=O)(=O)c1ccc(Cl)cc1 -2.11%, COc1ccc(S(=O)(=O)N(C)C[C@@H]2Oc3c(NC(=O)Nc4cccc5c4CC(C)(C)O5)cccc3C(=O)N([C@@H](C)CO)C[C@H]2C)cc1 5.11%, COc1ccc(S(=O)(=O)N(C)C[C@@H]2Oc3c(NC(=O)NC4CCCc5ccccc54)cccc3C(=O)N([C@@H](C)CO)C[C@H]2C)cc1 (stereo partly specified) 5.55%, COc1ccc(S(=O)(=O)N(C)C[C@@H]2Oc3c(NC(=O)Nc4cccc(C(F)(F)F)c4)cccc3C(=O)N([C@@H](C)CO)C[C@H]2C)cc1 4.38%
